From PubChem
SARS PLpro yeast: qHTS of Yeast-based Assay for SARS-CoV PLP | S. cerevisiae expressing SARS-CoV PLpro, growth rescue | 330,000 compounds, 0.19% hits | Potency, µM (series often up to 32.9 µM), hits mostly activators; calls by dose curve; also: nearly all actives have a fitted effect of over 55% in size
Sm TGR inh: qHTS Assay for the Inhibitors of Schistosoma Mansoni Peroxiredoxins. Schistosoma mansoni thioredoxin glutathione reductase (TGR), Q962Y6. purified TGR, DTNB reduction, TNB absorbance 405 nm. Potency, µM (top dose mostly 114 µM), hits mostly inhibitors. 360,000 compounds, 3% hits. AID 485364, 2010; active = well fitted inhibition curve with a large enough effect; inconclusive = small, poorly fitted or top-dose-only effect; inactive = no such curve, though single readings can be large or run the other way; also: nearly all actives have a fitted effect of over 60% in size
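TGR 20 nM + NADPH 100 uM (dispensed conc.), cpd preinc 15 min RT; start with NADPH (500 uM addition) then DTNB (15 mM addition). Kinetic TNB absorbance, 405 nm filter. Four-parameter Hill fit across titration.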
Large screens that a line does not name were inactive. Shown are actives, neighbours in structure and some others; about 3% of the full set was active somewhere.

CCN(CC)C(C(=O)NC1CCCCC1)c1ccc(C)cc1 (centres undefined)	none
Cc1ccc(C)c(NC(=O)Cn2c(=O)n(CCCS(=O)(=O)C3CCCCC3)c(=O)c3ccccc32)c1	none (no result: SARS PLpro yeast)
CCCCC(=O)NC(=S)NNC(=O)CC#N	none
CCOP(=O)(OCC)C(O)c1ccc(OC)c(OC)c1 (centres undefined)	none
CC1=NN(c2ccccc2)C(=O)/C1=C/c1c(O)[nH]c(=O)[nH]c1=O	none
O=C(NCc1ccccn1)c1ccc(CS(=O)(=O)Cc2ccc(Cl)cc2)o1	Sm TGR inh 28.2µM
COc1ccc(C(C)=O)cc1COC(=O)CCNS(=O)(=O)c1ccc(C)cc1	Sm TGR inh 5.62µM
O=C(CSc1nnc(COc2ccccc2F)n1-c1ccccc1)NCc1ccco1	Sm TGR inh 39.8µM
CC/C(=C\c1oc2cc3ccccc3cc2[n+]1CC)Nc1ccccc1	Sm TGR inh 20µM
O=c1ccc(N=Nc2ccccc2)ccc1O	none
COc1ccc(CCNC(=S)NC(=O)c2ccc(Br)cc2)cc1OC	Sm TGR inh inconclusive
O=C(CSc1n[nH]c(-c2ccccc2Cl)n1)NCCc1ccccc1	none (no result: SARS PLpro yeast)
Cc1cccc(N(C(=O)CNC(=O)c2ccco2)C(C(=O)NC2CCCCC2)c2cccnc2)c1 (centres undefined)	none
Oc1ccccc1/C=N/NC(=S)NCCc1ccccc1	none
Cc1ccc(S(=O)(=O)CCC(=O)NCc2ccco2)cc1	Sm TGR inh 40µM
C/C=C\C=C/C(=O)Nc1cccc(C2=NOC3(C2)C[C@H](C(N)=O)N(C(=O)c2ccc(OC)cc2)C3)c1 (some centres undefined)	Sm TGR inh 1.8µM
COc1ccccc1-c1cc(C(F)(F)F)nc(S(=O)(=O)CCCC(=O)Nc2ccc(F)c(Cl)c2)n1	none (no result: SARS PLpro yeast)
COc1cc2ccccc2cc1C(=O)Nc1cccc(-c2nc3cc(C)c(C)cc3o2)c1	none (no result: SARS PLpro yeast)
CN(C)C(C(=O)NC1CCCCC1)c1ccc(Cl)cc1 (centres undefined)	none
COc1ccc(-c2nc3scc(CCNS(=O)(=O)c4ccc5c(c4)OCCO5)n3n2)cc1OC	none (no result: SARS PLpro yeast)
CCOC(=O)C1CCN(/C=C2/C(=O)NC(=S)N(c3cccc(OC)c3)C2=O)CC1	none
COc1cc2c(cc1OC)C(COc1ccc(C(C)C)cc1)N(C(=O)c1ccc(S(=O)(=O)N3CCCC3)cc1)CC2 (centres undefined)	none (no result: SARS PLpro yeast)
CCOC(=O)c1sc(N/N=C/c2ccccc2)nc1C	none
CC(=O)c1ccc(NC(=O)c2sc(-n3nc(C)c(Cc4ccc5c(c4)OCO5)c3C)nc2C)cc1	none (no result: SARS PLpro yeast)
Cc1ccc(-c2c(CN3CCN(c4cccc(C)c4C)CC3)csc2C)cc1	none (no result: SARS PLpro yeast)
OC(c1ccccn1)c1c[nH]c2ccccc12 (centres undefined)	Sm TGR inh 22µM
O=C(NC1CC(=O)N(c2cccc(F)c2)C1)c1ccc(S(=O)(=O)N2CCCCC2)cc1 (centres undefined)	none (no result: SARS PLpro yeast)
Cc1ccc2nc(COc3cccc(NC(=O)COc4ccc(F)cc4)c3)cc(=O)n2c1	none (no result: SARS PLpro yeast)
CCCOc1ccc(NC(=O)CC2C(=O)N(c3cccc(OC)c3)C(=O)N2Cc2cccs2)cc1 (centres undefined)	none (no result: SARS PLpro yeast)
O=C(N/N=C\c1ccc(Cl)s1)c1ccc(Cn2cccn2)o1	none
O=[N+]([O-])c1ccc(Sc2nc3ccccc3o2)c([N+](=O)[O-])c1	Sm TGR inh 4µM
CCOc1ccccc1CN1CCc2nc(N3CCN(c4ccccc4F)CC3)ncc2C1	none (no result: SARS PLpro yeast)
O=C(CCC1CCCC1)N1CCc2c([nH]c3ccccc23)C1c1ccc(Cl)cc1 (centres undefined)	none (no result: SARS PLpro yeast)
COc1ccc(C(C[N+](=O)[O-])c2c(C)cc3ccccn23)cc1 (centres undefined)	Sm TGR inh 28µM
O=C(O)c1nn(-c2ccccc2-c2n[nH]c(=O)[nH]c2=O)c(=O)[nH]c1=O	Sm TGR inh 11µM
CC(C)Nc1ccc(-c2nc(-c3ccncc3)no2)cc1[N+](=O)[O-]	none (no result: SARS PLpro yeast)
O=C1NCCCC1C(=O)N/N=C/c1cccc(O)c1 (centres undefined)	none
O=c1cc(O)c2ccc(O)cc2o1	none
CCOC(=O)c1c(-c2ccc(C)o2)csc1NC(=O)CN1CCOCC1	Sm TGR inh 22.4µM
O=C(O)CCc1ccc(-c2cccs2)o1	Sm TGR inh 0.71µM
COc1ccc(/C=C2\N=C(C)OC2=O)cc1OC	Sm TGR inh 16µM
CCOC(=O)N1CCN(C(=O)CCc2ccccc2)CC1	none
O=C(Nc1ccc(F)cc1F)NC1CCN(S(=O)(=O)c2ccc(F)cc2)CC1	none
Cc1ccc(CS(=O)(=O)c2ccc(C(=O)N3CCCCC3)cc2[N+](=O)[O-])cc1	Sm TGR inh 18µM
COc1cc2cc(CNc3ccc(C)cc3)c(=O)n(CC(=O)Nc3ccc(C(C)C)cc3)c2cc1OC	none (no result: SARS PLpro yeast)
CC(=O)Nc1ccc(NC(=O)CCn2c(=O)oc3ccccc32)cc1	none
O=C(CSc1nc2ccccc2nc1Cc1ccc(Cl)cc1)Nc1ccc2c(c1)OCO2	none (no result: SARS PLpro yeast)
O=C(CNC(=O)c1ccccc1)OCc1cc(=O)n2nc(C3CC3)sc2n1	none (no result: SARS PLpro yeast)
O=C(c1ccc(Cl)nc1)N1CCN(S(=O)(=O)c2ccccc2)CC1	none
O=C1CN(CC(=O)N2CCOCC2)c2ccccc2O1	Sm TGR inh 20µM
O=S(=O)(c1c(F)cccc1F)N1CCN(Cc2c(O)ccc3ccccc23)CC1	Sm TGR inh 2.2µM
CCc1ccc(CNC(=O)c2ccc(CS(=O)(=O)Cc3ccccc3C)o2)cc1	none (no result: SARS PLpro yeast)
CCN(CC)C(=O)Cc1ccccc1	none
CN(C)c1ccc(/C=N/NC(=O)C2COc3ccccc3O2)o1 (centres undefined)	Sm TGR inh 16µM
Cc1cn2c(=O)cc(COC(=O)c3cccc(NC(=O)COc4ccccc4)c3)nc2s1	none (no result: SARS PLpro yeast)
Cc1cccc(-c2oc3ccccc3c2C#CCCO)c1	Sm TGR inh 15.8µM
O=C(Nc1nnc2n1CCS2)c1ccccc1C(F)(F)F	none (no result: SARS PLpro yeast)
COc1ccc(Cl)cc1N1C(=O)c2cccnc2C1=O	none
CC(C)CCNC(=O)CCCN1C(=O)c2ccccc2Sc2ncccc21	none (no result: SARS PLpro yeast)
Cc1nc2c(c(=O)n1Cc1ccccc1Cl)c1nc3ccccc3nc1n2Cc1ccco1	Sm TGR inh 2.8µM
CCN1C(=O)C2(C(C(=O)c3ccc(C)o3)=C(O)C(=O)N2CCCN2CCOCC2)c2ccccc21 (centres undefined)	Sm TGR inh 50µM
CC1(C)CC(=O)C2=C(C1)c1c(ccc3ccccc13)NC2c1ccco1 (centres undefined)	Sm TGR inh 44.7µM
NC(=O)c1ccsc1NC(=O)CCS(=O)(=O)c1ccccc1	none
Cc1cc(/C=N/NC(N)=S)c(C)n1-c1ccc(Br)cc1	SARS PLpro yeast inconclusive
